Laboratory results published in PubChem BioAssay.

experiment: calcein-AM signal in unstimulated myeloma cells – cell-based, calcein-AM fluorescence, 48 h, PK04 Diversity Set, profiling panel (AID 1166); settings: RPMI8226 myeloma viability, higher = more signal;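 further: cells grown under basal conditions without added stimulus; test concentration not given here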

SMILES | z-score
COC(=O)Cn1c(C(=O)N2CCCC2)cc2c1C[C@H]1CN(C(=O)c3ccccc3)[C@@](Cc3ccccc3)(C(=O)OC)[C@@H]21 | -0.256
O=C1C[C@@](C(=O)NCCN2CCOCC2)(c2ccc([N+](=O)[O-])cc2)[C@@H](c2ccc(CO)cc2)N1C1CCCCC1 | 0.633
CC(=O)NCCCC[C@@H]1NC(=O)[C@H]2C[C@@H](C(=O)NCCCCCCN(C)C)[C@@H](c3cccc(OCCO)c3)N2C1=O | 0.079
CC(C)(C)OC(=O)CC[C@]1(C(=O)N2CCCCC2)N=C(c2ccc(OCCCO)cc2)O[C@H]1c1ccccc1 | -1.04
CC(=O)NCCCC[C@@H]1NC(=O)[C@H]2C[C@@H](C(=O)NCCCCCCN(C)C)[C@@H](c3ccc(O)cc3)N2C1=O | -0.551
O=C1C2C=CC(C(O)Cc3ccccc3)N(Nc3ccc([N+](=O)[O-])cc3)C2C(=O)N1c1ccccc1 (stereo unspecified) | -0.0631
C=C(COC)C(=O)CC[C@H](OC(=O)c1ccccc1-c1ccccc1C(=O)O)c1cccc(OCCO)c1 | -0.28
C=CC[C@@]1(C(=O)NCC(O)CO)N=C(c2ccc(OCCCO)cc2)O[C@@H]1c1ccccc1CN=[N+]=[N-] (stereo partly specified) | 0.0295
O=C(CS)NCCCCCCNC(=O)[C@@H]1C[C@@H]2C(=O)N[C@@H](Cc3ccccc3)C(=O)N2[C@@H]1c1ccc(O)cc1 | 0.612
C=CC[C@]1(C(=O)N2CCCCC2)N=C(c2ccc(OCCCO)cc2)O[C@H]1c1ccccc1N=[N+]=[N-] | -2.55
COC(=O)[C@@]1(Cc2ccc(OC)cc2)[C@H]2c3cc(C(=O)N(C)C)n(Cc4ccc(C)c(F)c4F)c3C[C@H]2CN1C(=O)c1ccccc1 | -1.5
[N-]=[N+]=NCc1ccccc1C[C@]1(C(=O)N2CCCCC2)N=C(c2ccc(OCCCO)cc2)O[C@H]1c1ccccc1CN=[N+]=[N-] | -4.22
CC(C)[Si](OCC[C@H]1O[C@]2(C(=O)N(Cc3ccccc3)c3ccccc32)[C@@H](C)[C@@H]1[Si](C)(C)O)(C(C)C)C(C)C | -1.31
C=CCC(OC(C)=O)[C@@H]1[C@@H](N(Cc2ccc(-c3cccc(C(F)(F)F)c3)o2)C(=O)Cc2ccc(F)cc2)c2cc(OCCCO)ccc2N1C(=O)c1ccc(-c2ccccc2)cc1 (stereo partly specified) | -0.147
C=C[C@H](OC)[C@@H](OC(=O)Nc1ccc(SC)cc1)c1ccc(O)c(F)c1 | -1.07
O=C1O[C@H](c2ccccc2)[C@H](c2ccccc2)N2[C@H]1[C@@H](C(=O)NC[C@H](O)c1ccccc1)[C@]1(C(=O)Nc3ccc(C#CC4(O)CCCCCC4)cc31)[C@H]2c1ccc(OCCO)cc1 | -0.587
CC(C)C[C@@H]1NC(=O)[C@H](CC(C)C)NC(=O)[C@@]23C(=O)N[C@@H](Cc4ccccc4)C2[C@H](C)[C@@]2(C)O[C@H]2C3/C=C/CC/C=C/CNC1=O (stereo partly specified) | -2.04
O=C1NC(=O)C2C1C=CC(C(O)C=Cc1ccc([N+](=O)[O-])cc1)N2Nc1ccccn1 (stereo unspecified) | -0.411

SMILES | z-score
NC(=O)NCC#Cc1ccc2c(c1)[C@]1(C(=O)N2)[C@H](C(N)=O)[C@H]2C(=O)O[C@H](c3ccccc3)[C@H](c3ccccc3)N2[C@@H]1c1ccccc1OCCO | -0.186
CCOC(=O)C[C@H]1[C@H](OC(=O)c2cc3ccccc3oc2=O)[C@@H](NC(=O)C2CCCCC2)c2cc(OCCCO)ccc2N1C(=O)c1ccc2ccccc2n1 | -0.253
COc1cc2c(cc1OC)CN(C(=O)[C@H]1[C@@H]3C(=O)O[C@@H](c4ccccc4)[C@@H](c4ccccc4)N3[C@@H](c3ccc(O)cc3)[C@]13C(=O)Nc1ccc(C#CC4(O)CCCCCC4)cc13)CC2 | -0.66
O=C1OCCC/C=C\[C@H]2OC34C=CCN(CCN5CCOCC5)C(=O)[C@H]3N(CCCCCO)C(=O)[C@@H]4C12 (stereo partly specified) | -0.0521
C[N+](C)(C)CCCCNC(=O)[C@H]1C[C@H]2C(=O)NCC(=O)N2[C@H]1c1cccc(OCCO)c1 | 0.311
O=C1C[C@@](C(=O)NC2CC2)(c2ccc([N+](=O)[O-])cc2)[C@@H](c2ccc(CO)cc2I)N1CC12CC3CC(CC(C3)C1)C2 | -4.33
C=C(CCCC)/C(=C/C[C@@H](OC(=O)c1ccncc1)c1cccc(OCCO)c1)c1cc(C(=O)OC)ccc1OC | -2.99
Cc1ccc(S[C@]2(C(=O)NCCCN(C)C)CC(=O)N(Cc3ccccc3)[C@@H]2c2ccc(CO)cc2I)cc1 | -2.38
O=C1O[C@H](c2ccccc2)[C@H](c2ccccc2)N2[C@H]1[C@@H](C(=O)Nc1nc3ccccc3s1)[C@]1(C(=O)Nc3ccc(C#CC4(O)CCCCCC4)cc31)[C@H]2c1ccc(O)cc1 | -4.08
O=C(NCc1ccccc1)[C@@]1(Cc2ccccc2)COC(c2ccc(OCCCO)cc2)=N1 | -3.06
C=C(CCCC)/C(=C/C[C@@H](OC(=O)c1ccncc1)c1ccc(CO)o1)c1cnc2ccccc2c1 | -1.18
O=C1C2C=CC(C(O)C#Cc3ccccc3)N(Nc3ccccc3)C2C(=O)N1c1ccccc1 (stereo unspecified) | -0.619
CCCC=C(CCC)[C@@H](NC(=O)c1ccc(C(F)(F)F)cc1)c1ccccc1 | -2.58
COc1ccc(NN2C(C(O)c3cc(OC)c(OC)c(OC)c3)C=CC3C(=O)N(C4CCCCC4)C(=O)C32)cc1 (stereo unspecified) | -0.177
C#CCCCON=C1C[C@@H](O)[C@@H](O)[C@@H]2[C@@H]3C(=O)N(Cc4ccc5c(c4)OCO5)C(=O)[C@@H]3CC[C@@H]12 | 0.351
COC(=O)C1=CC(c2ccc(CO)cc2)=CC(c2cccs2)N(Cc2cccc(OC(F)(F)F)c2)C=C1C(=O)OC (stereo unspecified) | -2.08
O=C1O[C@H](c2ccccc2)[C@H](c2ccccc2)N2[C@H]1[C@@H](C(=O)NC[C@H](O)c1ccccc1)[C@]1(C(=O)Nc3ccc(C#CC4=CCCCC4)cc31)[C@H]2c1ccc(OCCO)cc1 | -2.29
CC[C@H]1C2=C3C(CC[C@H]4C(OC)OC[C@](C)([C@@H]34)N(C(=O)OC(C)(C)C)C2)C(CO)C1CO (stereo partly specified) | 0.586
